This note sets out measurements from PubChem BioAssay (NCI).

Common to all, as to test: NCI-60 one-dose screen, 48 h (100 = growth as untreated, 0 = no growth, -100 = all killed)
One assay has as its system HCT-15 colon. The following applies: 10 µM.
Another assay has as its system HT29 colon. Particulars: 10 µM.
The next assay relates to SNB-75 CNS. Particulars: 10 µM.
Another assay relates to SNB-19 CNS. The following applies: 10 µM.
For a further assay, the system named is U251 CNS. The following applies: 10 µM.
A further assay relates to SK-MEL-5 melanoma. Particulars: 10 µM.
Another assay has as its system UACC-62 melanoma. The following applies: 10 µM unless noted.
A further assay concerns LOX IMVI melanoma. Particulars: 10 µM.
Another assay relates to SK-MEL-28 melanoma. The following applies: 10 µM.
The subject of another assay is PC-3 prostate. Particulars: 10 µM.

About 83,000 compounds went through this panel and 20% of them were active in at least one assay; those are over-represented in the sample as a whole.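 Method: cells in 96-well plates; compound added at one concentration; 48 h incubation; percent growth measured; values under 10 scored active.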 Values without a mark were called inactive. Active and inactive are the calls of the source.

Turning to `O=C(NCO)c1ccccc1`, the growth is 101% in the assay on HCT-15 colon; 109% with HT29 colon; 89.8% in the assay on SNB-75 CNS; 107% in the assay on SNB-19 CNS; 105% in the assay with U251 CNS; 111% with SK-MEL-5 melanoma. For the same compound, the growth in the assay on UACC-62 melanoma is 93.8%; in the assay with LOX IMVI melanoma it was 105%; in the assay with SK-MEL-28 melanoma, 105%.
For `COc1ccc(C(C)C=O)cc1` (stereo not drawn), the growth is 93.8% in the assay on HCT-15 colon; 112% in the assay with HT29 colon; 88.4% in the assay with SNB-75 CNS; 107% in the assay on SNB-19 CNS; 107% in the assay with U251 CNS; 123% in the assay with SK-MEL-5 melanoma. Further, the growth in the assay on UACC-62 melanoma was 106%; in the assay on LOX IMVI melanoma it was 105%; with SK-MEL-28 melanoma, 116%.
Consider `Cc1cccc([N+](=O)[O-])c1Cl`, for which the growth is 99.6% in the assay with HCT-15 colon; 112% in the assay with HT29 colon; 95.2% with SNB-75 CNS; 106% in the assay with SNB-19 CNS; 102% in the assay on U251 CNS; 105% in the assay on UACC-62 melanoma. The growth was 101% in the assay with LOX IMVI melanoma and 107% with SK-MEL-28 melanoma.
Take `O=C(O)[C@@H]1[C@H]2C[C@H]3c4[nH]c5ccccc5c4CCN3C[C@@H]2CC[C@@H]1O`: the growth was 106% in the assay with HCT-15 colon; 103% with HT29 colon; 88.4% with SNB-75 CNS; 111% with SNB-19 CNS; 114% with U251 CNS; 111% in the assay with SK-MEL-5 melanoma. The growth with UACC-62 melanoma was 99.4%; in the assay on LOX IMVI melanoma, 103%.
For the compound `CCCNC(=O)c1ccc(S(N)(=O)=O)cc1`, the growth in the assay with HCT-15 colon was 110%; in the assay with HT29 colon, 93.1%; with SNB-75 CNS it was 72.6%; with SNB-19 CNS, 107%; in the assay on U251 CNS it was 103%; with UACC-62 melanoma, 109%. The growth with LOX IMVI melanoma is 98.9%; with SK-MEL-28 melanoma, 97.8%.
Turning to `CC(C)C(C#N)(C(C)C)C(C)C`, the growth in the assay with HCT-15 colon is 104%; in the assay with HT29 colon, 105%; with SNB-75 CNS it was 98.6%; in the assay on SNB-19 CNS it was 108%; with U251 CNS it was 102%; in the assay with SK-MEL-5 melanoma, 101%. For the same compound, the growth is 102% in the assay on UACC-62 melanoma, 112% with LOX IMVI melanoma and 109% in the assay with SK-MEL-28 melanoma.
As to `O=C(Nc1cccc(NC(=O)Nc2cc(C(F)(F)F)ccc2Cl)c1)Nc1cc(C(F)(F)F)ccc1Cl`, the growth is 20.3% in the assay with HCT-15 colon; 12.4% in the assay on HT29 colon; 16.1% in the assay with SNB-75 CNS; 36.2% in the assay with SNB-19 CNS; -17.2% (active) in the assay on U251 CNS; 1.7% (active) with PC-3 prostate. Further, the growth in the assay with UACC-62 melanoma was 19.5%; with SK-MEL-28 melanoma, 34.4%.
Consider `CC(C)COC(=O)COC(=O)OCCOCCOC(=O)OCC(=O)OCC(C)C`, for which the growth is 104% in the assay on HCT-15 colon; 101% in the assay with HT29 colon; 102% with SNB-75 CNS; 101% in the assay on SNB-19 CNS; 94.9% in the assay with U251 CNS; 101% in the assay on SK-MEL-5 melanoma. Also, the growth is 97.6% with UACC-62 melanoma, 106% in the assay with LOX IMVI melanoma and 107% with SK-MEL-28 melanoma.
`OCC1OC(OC2C(O)C(CO)OC2(CO)OC2OC(CO)C(O)C(O)C2O)C(O)C(O)C1O` (stereo not drawn): the growth with HCT-15 colon was 107%; in the assay on HT29 colon it was 102%; in the assay with SNB-75 CNS, 86.1%; in the assay on SNB-19 CNS, 102%; in the assay on U251 CNS it was 109%; in the assay with PC-3 prostate it was 98.5%. Further, the results for the growth in the assay on UACC-62 melanoma and in the assay on SK-MEL-28 melanoma were 107% and 106%, respectively.
`CC1CC(O)C2C3(C)CCCC2(COC3=O)C12CCC1(CCOC1=O)O2` (stereo not drawn): the growth in the assay on HCT-15 colon is 102%; with HT29 colon it was 109%; in the assay with SNB-75 CNS, 96.4%; in the assay on SNB-19 CNS, 108%; with U251 CNS, 102%; in the assay with SK-MEL-5 melanoma it was 111%. Besides, the growth is 114% in the assay on UACC-62 melanoma, 107% in the assay with LOX IMVI melanoma and 111% with SK-MEL-28 melanoma.
With `CCCCNC1(C#N)CCN(Cc2ccccc2)CC1`, the growth in the assay on HCT-15 colon was 108%; in the assay on HT29 colon it was 106%; in the assay on SNB-75 CNS it was 84.2%; in the assay on SNB-19 CNS it was 91.1%; in the assay on U251 CNS, 101%; with PC-3 prostate, 96.1%. Besides, the growth was 95% with UACC-62 melanoma, 99.7% with LOX IMVI melanoma and 102% in the assay with SK-MEL-28 melanoma.
`O=C(O)CCCC(=O)O`: the growth was 101% with HCT-15 colon; 106% in the assay on HT29 colon; 85.7% with SNB-75 CNS; 99.4% in the assay with SNB-19 CNS; 94.3% in the assay with U251 CNS; 102% with SK-MEL-5 melanoma. Moreover, the figures for the growth in the assay on UACC-62 melanoma, in the assay on LOX IMVI melanoma and in the assay on SK-MEL-28 melanoma were 105%, 95.3% and 102%, respectively.
For `Cc1cc(C)cc(NCCC#N)c1`, the growth was 106% in the assay on HCT-15 colon; 105% in the assay with HT29 colon; 94.6% in the assay on SNB-75 CNS; 96.5% in the assay on SNB-19 CNS; 105% in the assay with U251 CNS; 107% in the assay on SK-MEL-5 melanoma. Moreover, the growth is 105% in the assay with UACC-62 melanoma, 105% in the assay with LOX IMVI melanoma and 108% with SK-MEL-28 melanoma.
For the compound `OC1CCCc2ccccc21` (stereo not drawn), the growth with HCT-15 colon is 108%; in the assay with HT29 colon it was 101%; in the assay with SNB-75 CNS, 88%; in the assay on SNB-19 CNS it was 90.8%; in the assay on U251 CNS, 108%; with SK-MEL-5 melanoma it was 111%. Further, the growth is 100% with UACC-62 melanoma, 104% in the assay with LOX IMVI melanoma and 120% with SK-MEL-28 melanoma.
On to `CCS(=O)(=O)c1cc(=O)[nH]c(=O)[nH]1`, for which the growth in the assay with HCT-15 colon is 109%; with HT29 colon it was 101%; in the assay with SNB-75 CNS, 82.4%; with SNB-19 CNS, 102%; in the assay on U251 CNS it was 93.8%; in the assay on SK-MEL-5 melanoma, 93.2%. The growth with LOX IMVI melanoma is 101%; in the assay with SK-MEL-28 melanoma, 98.9%.
On to `c1ccc2c(c1)Sc1ccccc1S2`, for which the growth with HCT-15 colon is 105%; in the assay with HT29 colon, 105%; in the assay on SNB-75 CNS, 89.6%; in the assay on SNB-19 CNS it was 100%; in the assay with U251 CNS, 93.4%; with SK-MEL-5 melanoma it was 101%. The growth in the assay with UACC-62 melanoma was 102%; with SK-MEL-28 melanoma, 110%.
Take `COC(=O)Nc1nc2ccc(C(=O)c3cccs3)cc2[nH]1`: the growth in the assay on HCT-15 colon is 10.8%; in the assay on HT29 colon, 2.02% (active); in the assay on SNB-75 CNS, 32.8%; in the assay with SNB-19 CNS, 29.9%; with U251 CNS it was 16.6%; in the assay with SK-MEL-5 melanoma, -21.1% (active). The growth in the assay on UACC-62 melanoma was 34.2%; with LOX IMVI melanoma, 28.4%; in the assay with SK-MEL-28 melanoma it was 56.3%.
Turning to `N#Cc1ccc(OC(=O)Nc2ccc(Cl)c(Cl)c2)cc1`, the growth is 53.6% in the assay on HCT-15 colon; 63.4% in the assay with HT29 colon; 93.2% with SNB-75 CNS; 87% in the assay with SNB-19 CNS; 36.2% in the assay on PC-3 prostate; 81.5% in the assay with SK-MEL-5 melanoma. Besides, the values for the growth with UACC-62 melanoma and in the assay on SK-MEL-28 melanoma were 65.7% and 94.1%, respectively.
For `CC(=O)Nc1ccc(NC(C)=O)c2c1C(=O)c1ccccc1C2=O`, the growth in the assay on HCT-15 colon is 86.1%; in the assay with HT29 colon, 99.7%; in the assay with SNB-75 CNS, 85.9%; in the assay on SNB-19 CNS, 111%; in the assay on SK-MEL-5 melanoma, 96.8%; with UACC-62 melanoma, 73.3%. Also, the growth with LOX IMVI melanoma was 86%; in the assay with SK-MEL-28 melanoma it was 115%.
As for `CCOC(=O)C1=C(Nc2ccc(Br)cc2)C(=O)N(CC)C1`, the growth in the assay on HCT-15 colon was 91.4%; in the assay on HT29 colon, 103%; in the assay with SNB-75 CNS, 94.7%; in the assay with SNB-19 CNS, 84%; in the assay with PC-3 prostate, 101%; with SK-MEL-5 melanoma, 97.7%. Also, the growth was 84.2% in the assay on UACC-62 melanoma, 94.3% in the assay with LOX IMVI melanoma and 101% with SK-MEL-28 melanoma.
For `CC(=O)C1CCCCC1`, the growth in the assay on HCT-15 colon is 95%; in the assay with HT29 colon, 104%; in the assay with SNB-75 CNS, 87.1%; in the assay with SNB-19 CNS, 100%; in the assay on PC-3 prostate, 96.8%; with SK-MEL-5 melanoma, 99.9%. Moreover, the growth with UACC-62 melanoma is 103%; in the assay on LOX IMVI melanoma it was 99.9%; in the assay on SK-MEL-28 melanoma it was 102%.
As to `N/N=C(/Cc1ccccc1)NNC(N)=S`, the growth in the assay with HCT-15 colon was 97.5%; in the assay on HT29 colon it was 95.7%; in the assay on SNB-75 CNS it was 87.7%; with SNB-19 CNS, 105%; in the assay on PC-3 prostate it was 88.3%; in the assay on SK-MEL-5 melanoma, 97.3%. The growth is 101% with UACC-62 melanoma, 94.5% in the assay with LOX IMVI melanoma and 114% in the assay with SK-MEL-28 melanoma.
With `COc1ccccc1N1CCN(C(=S)Nc2ccccc2)CC1`, the growth with HCT-15 colon is 103%; in the assay with HT29 colon, 96.7%; in the assay with SNB-75 CNS it was 84%; with SNB-19 CNS, 99.6%; in the assay with PC-3 prostate it was 89.9%; in the assay on SK-MEL-5 melanoma, 97.9%. Moreover, the growth in the assay with UACC-62 melanoma is 98.2%; in the assay with SK-MEL-28 melanoma, 105%.
For `CC1(C)OC(=O)C(c2ccsc2)C(=O)O1`, the growth with HCT-15 colon was 109%; with HT29 colon, 100%; in the assay on SNB-75 CNS, 92.5%; in the assay on SNB-19 CNS, 108%; in the assay with PC-3 prostate it was 85%; in the assay on SK-MEL-5 melanoma, 101%. Further, the growth was 105% in the assay on UACC-62 melanoma, 88.8% in the assay on LOX IMVI melanoma and 115% with SK-MEL-28 melanoma.
Take `COC(=O)Nc1cccc(Cl)c1OC`: the growth is 96.4% in the assay on HCT-15 colon; 111% in the assay with HT29 colon; 99% with SNB-75 CNS; 112% in the assay on SNB-19 CNS; 103% in the assay on PC-3 prostate; 100% in the assay on SK-MEL-5 melanoma. The growth was 111% with UACC-62 melanoma and 114% with SK-MEL-28 melanoma.
Take `CC(=O)OCCO`: the growth was 107% in the assay with HCT-15 colon; 120% in the assay on HT29 colon; 84.7% with SNB-75 CNS; 110% with SNB-19 CNS; 104% with PC-3 prostate; 102% in the assay on SK-MEL-5 melanoma. The growth with UACC-62 melanoma was 108%; in the assay on LOX IMVI melanoma, 107%; with SK-MEL-28 melanoma it was 100%.
